{
  "source": "ChEMBL document CHEMBL4513146",
  "about": "“CO-ADD screening of Karazin Kharkiv National University (Ukraine) compounds”",
  "note": "Measured potencies and affinities stand elsewhere.",
  "data": [
    {"system": "Klebsiella pneumoniae", "conditions": "Concentration 32 ug.mL-1;; ASSAY_TEST Inhibition of Bacterial Growth; detection method Absorption (OD600); MEDIA CAMHB; plate type 384well; NBS; CORNING #3640; time 18 hr", "units": {"Inhibition": "%"}, "values": [
      {"smiles": "CCOc1ccccc1NC(=O)Cn1nc2c(N3CCN(c4ccccc4C)CC3)nccn2c1=O", "Inhibition": -9.36},
      {"smiles": "CCc1ccccc1Sc1nccn2c(=O)n(CC(=O)N3CCN(c4ccccc4F)CC3)nc12", "Inhibition": 1.78},
      {"smiles": "CCc1ccccc1NC(=O)Cn1nc2cc(C)nc(Nc3ccc(F)cc3)n2c1=O", "Inhibition": 9.33},
      {"smiles": "CCOC(=O)c1ccccc1NC(=O)CSc1nnc2ccc(C(=O)Nc3cccc(F)c3)cn12", "Inhibition": 3.32},
      {"smiles": "COc1cccc(Cn2nc3n(CCC(=O)NC4CCCCC4)c(=O)c4ccccc4n3c2=O)c1", "Inhibition": 9.79},
      {"smiles": "Cc1nnc2c(=O)n(CC(=O)Nc3ccccc3F)c3ccccc3n12", "Inhibition": 0.65},
      {"smiles": "Cc1cc(C)cc(NC(=O)CSc2nnc3c(=O)n(-c4ccc(Br)cc4)ccn23)c1", "Inhibition": 11.44},
      {"smiles": "CCCc1nnc2c(=O)n(CC(=O)Nc3cccc(C(C)=O)c3)c3ccccc3n12", "Inhibition": -4.73},
      {"smiles": "O=C(CCc1nnc2ccc(-c3ccc(Cl)cc3)nn12)NCc1ccc(F)cc1Cl", "Inhibition": 20.9},
      {"smiles": "CSc1cccc(NC(=O)Cn2nc3ccc(SC(C)(C)C)nn3c2=O)c1", "Inhibition": 7.55},
      {"smiles": "Cc1ccc(Sc2nccn3c(=O)n(CC(=O)Nc4ccc(F)c(Cl)c4)nc23)c(C)c1", "Inhibition": -6.57},
      {"smiles": "O=C(CSc1nnc2ccc(C(=O)Nc3cccc(F)c3)cn12)Nc1ccc(F)c(F)c1", "Inhibition": 2.94},
      {"smiles": "Cc1ccc(C)c(C(=O)CSc2nnc3c(=O)n(-c4ccc(F)c(F)c4)ccn23)c1", "Inhibition": 16.06},
      {"smiles": "CCOc1ccc(NC(=O)Cn2nc3ccc(-c4ccc(C)c(C)c4)nn3c2=O)cc1", "Inhibition": 4.27},
      {"smiles": "Cc1nnc2c(=O)n(CC(=O)NC3CCCC3)c3ccccc3n12", "Inhibition": 6.01},
      {"smiles": "CCOC(=O)c1ccccc1NC(=O)Cn1nc2ccc(C(=O)Nc3ccc(OC)cc3)cn2c1=O", "Inhibition": -1.54},
      {"smiles": "COc1cccc(Oc2nccn3c(=O)n(CC(=O)NCc4cccs4)nc23)c1", "Inhibition": 11.61},
      {"smiles": "CC(C)c1ccc(NC(=O)Cn2nc3c(Sc4ccccc4)nccn3c2=O)cc1", "Inhibition": -10.24},
      {"smiles": "CCc1nnc2c(S(=O)(=O)N(Cc3cccc(F)c3)c3cccc(C)c3)cccn12", "Inhibition": 4.33},
      {"smiles": "COc1ccc(NC(=O)Cn2nc3c(Sc4cccc(C)c4)nccn3c2=O)cc1Cl", "Inhibition": 5.17},
      {"smiles": "Cc1ccc(Oc2nccn3c(=O)n(CC(=O)Nc4ccccc4C(F)(F)F)nc23)cc1", "Inhibition": 6.49},
      {"smiles": "O=C(Cn1nc2ccc(Sc3cccc(F)c3)nn2c1=O)NCc1ccc(C(F)(F)F)cc1", "Inhibition": 8.35},
      {"smiles": "Cc1ccc(-c2cc3c4nn(CC(=O)Nc5ccc(C)c(Cl)c5)c(=O)n4ccn3n2)cc1C", "Inhibition": 10.5},
      {"smiles": "C=Cc1ccc(CN(c2ccc(C(C)C)cc2)S(=O)(=O)c2cccn3cnnc23)cc1", "Inhibition": 14.46},
      {"smiles": "CC(C)CCNC(=O)CSc1nnc2c(=O)n(Cc3ccc(F)cc3)ccn12", "Inhibition": 4.54},
      {"smiles": "COC(=O)c1ccccc1NC(=O)Cn1nc2c(SC3CCCCC3)nccn2c1=O", "Inhibition": 12.08},
      {"smiles": "CCCCc1ccc(NC(=O)CSc2nc3ccccc3n3c(CC)nnc23)cc1", "Inhibition": 13.43},
      {"smiles": "Cc1cccc(Oc2nccn3c(=O)n(CC(=O)NCCCc4ccccc4)nc23)c1C", "Inhibition": 15.41},
      {"smiles": "O=S(=O)(Nc1ccc2c(c1)OCCO2)c1ccc2nncn2c1", "Inhibition": 12.24},
      {"smiles": "COc1cc(NC(=O)CSc2nnc3c(=O)n(-c4cccc(F)c4)ccn23)cc(OC)c1", "Inhibition": 4.95},
      {"smiles": "COc1ccccc1-n1ccn2c(=O)n(Cc3ccc(F)cc3Cl)nc2c1=O", "Inhibition": 1.73},
      {"smiles": "CSc1ccc(CNC(=O)Cn2nc3c(N4CCN(c5ccccc5)CC4)nccn3c2=O)cc1", "Inhibition": 15.47},
      {"smiles": "CCc1nnc2c(S(=O)(=O)N(Cc3ccc(OC)c(F)c3)c3ccccc3)cccn12", "Inhibition": 7.72},
      {"smiles": "CCc1nnc2ccc(S(=O)(=O)N(Cc3cccc(OC)c3)c3cccc(F)c3)cn12", "Inhibition": 10.63},
      {"smiles": "Cc1ccccc1CN(c1ccc(Cl)cc1)S(=O)(=O)c1cccn2c(C)nnc12", "Inhibition": 11.42},
      {"smiles": "Cc1cccc(Oc2nc3ccccc3n3c(=O)n(CC(=O)Nc4ccc5c(c4)OCCO5)nc23)c1C", "Inhibition": 14.16},
      {"smiles": "CCCN(C)c1nccn2c(=O)n(CC(=O)Nc3cccc(SC)c3)nc12", "Inhibition": 8.64},
      {"smiles": "CCc1nnc2c(=O)n(CC(=O)Nc3ccc(Br)cc3F)c3ccccc3n12", "Inhibition": 8.6},
      {"smiles": "O=c1c2sccc2n2c(=O)n(Cc3ccccc3Cl)nc2n1CCc1ccccc1", "Inhibition": 12.78}
    ]}
  ]
}
